Among all 1,900 compounds or so, about 250 (13%) were called active. Inconclusive results (about 4%) are left out. A selection follows. Measured potencies and affinities stand elsewhere. A number with no mark means an inactive call.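 The calls were made as follows: active = fitted curve reaches 40% rescue activity at or below the top valid dose, in every test run; inconclusive = test runs disagree, some active and some inactive; inactive = every run misses the threshold or moves the wrong way.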
assay: suppressors of statin myotoxicity in myotubes, dose response, cell-based, C2C12 myotubes, ATP luminescence, cherry pick (AID 624405); settings: C2C12 myotubes + simvastatin, 48 h, scaled: DMSO wells 0, geranylgeraniol wells 100; series mostly up to 19.5 µM; rescue activity (ATP increase): at the top concentration;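 also: myotubes are challenged with simvastatin at 10 µM to lower ATP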

| SMILES | rescue activity (ATP increase) |
| --- | --- |
| C[C@H]1CCCCO[C@@H](CN(C)C(=O)Nc2cccc3ccccc23)[C@@H](C)CN([C@@H](C)CO)C(=O)c2cc(NS(=O)(=O)c3ccc(Cl)cc3)ccc2O1 | 27.8% |
| C[C@@H]1CN([C@H](C)CO)C(=O)c2cc(C3=CCCCC3)cnc2O[C@@H]1CN(C)Cc1ccccc1F | 9.58% |
| Cc1noc(C)c1NC(=O)Nc1ccc2c(c1)C(=O)N([C@@H](C)CO)C[C@@H](C)[C@H](CN(C)S(=O)(=O)c1c(C)noc1C)OCCCC[C@@H](C)O2 | -8.13% |
| COc1cc(CCC(=O)OCc2nnc(-c3ccccc3)o2)cc(OC)c1OC | 71.2% |
| Nc1nnnn1NCc1cccc(OCc2ccccc2)c1 | 45.5% |
| Cc1ccc(N2C(N)=NC(N)=NC2(C)C)c(C)c1 | -3.46% |
| CCOC(=O)N1CCN(C(=O)c2ccc3c(=O)n(CCc4ccccc4)c(=O)[nH]c3c2)CC1 | 3.38% |
| CN1C(=O)c2cc(NS(=O)(=O)c3ccc(Cl)cc3)ccc2OC[C@@H]2O[C@@H](CC(=O)N3CCc4ccccc4C3)CC[C@H]21 | 24.8% |
| COc1cccc(C(=O)CN2C3=NCCCN3c3ccccc32)c1 | -55.7% |
| CCCCN1C(=O)NC(NC(C)=O)(C(F)(F)F)C1=O (stereo not drawn) | 20.1% |
| Cc1cccc(N=c2oc3cc(O)ccc3cc2C(N)=O)c1 | 0.245% |
| O=C(Cn1ncc2c3ccccc3n(Cc3cccc(Cl)c3)c2c1=O)NCC1CCCO1 (stereo not drawn) | 21.1% |
| O=c1c2ccccc2n(Cc2ccc(F)cc2)c(=O)n1C1CCCC1 | -1.96% |
| N#Cc1cc(-c2ccccc2)nnc1Sc1ccc(Cl)cc1 | -22% |
| COc1ccc(CN(Cc2cccn2C)C(=O)c2cc3cc(OC)ccc3[nH]2)cc1 | 11.4% |
| Cn1c(-c2ccc(F)cc2)cnc1NCc1ccc(F)cc1 | -41.3% |
| COc1cc(NC(=O)c2cccs2)c(C(=O)OCC(=O)NCc2ccco2)cc1OC | -6.19% |
| Cc1ccc(CNC(=O)CNS(=O)(=O)c2cccc3nsnc23)cc1 | -8.33% |
| COc1ccc(S(=O)(=O)Nc2ccc3c(c2)C(=O)N([C@H](C)CO)C[C@@H](C)[C@H](CN(C)S(=O)(=O)c2ccc(F)cc2)OCCCC[C@H](C)O3)cc1 | 11.2% |
| CNC[C@@H]1Oc2ccc(NS(=O)(=O)c3c(C)noc3C)cc2C(=O)N([C@@H](C)CO)C[C@@H]1C | 26.8% |
| Cc1nc(CSc2ccc(Cl)cc2)cc(N2CC(C)OC(C)C2)n1 (stereo not drawn) | -17.7% |
| CC1CC(C)CN(CCCNC(=O)c2ccc3c(c2)NC(=O)C(N2CCCCC2)S3)C1 (stereo not drawn) | -22.8% |

| SMILES | rescue activity (ATP increase) |
| --- | --- |
| Cc1ccc(NC(=O)c2cc(-c3cccs3)on2)cc1 | -5.35% |
| O=C(Nc1cccc(C(F)(F)F)c1)c1cc(-c2cccs2)on1 | -19.6% |
| O=C(Nc1cc(Br)ccc1O)c1cc(-c2cccs2)on1 | -16.9% |
| CC(=O)c1cccc(NC(=O)c2cc(-c3cccs3)on2)c1 | 39.1% |
| CCN(CCCNC(=O)C1CCC(=O)N1C(C)C)c1cccc(C)c1 (stereo not drawn) | 26.9% |
| Cc1noc(C)c1S(=O)(=O)Nc1ccc2c(c1)C(=O)N([C@@H](C)CO)C[C@H](C)[C@H](CN(C)Cc1ccc3c(c1)OCO3)O2 | -0.012% |
| O=C(Nc1ccccc1)Oc1cccc2cccnc12 | -6.01% |
| COc1ccc(S(=O)(=O)Nc2ccccc2C(=O)NC(C)(C)C)cc1OC | 33.8% |
| COc1ccccc1NS(=O)(=O)c1cccc(NC(=O)c2ccc3ccccc3n2)c1 | 4.04% |
| C#CCOC(=O)c1ccccc1C(=O)N(CC)CC | -18.7% |
| O=C(CCN1CCc2ccccc21)c1ccc2c(c1)OCCO2 | -0.935% [at 10 µM] |
| COc1ccc(C2CC(=O)Oc3c(C(CCN4CCCCC4)c4ccc(N(C)C)cc4)c(OC)cc(OC)c32)cc1 (stereo not drawn) | -41.5% |
| O=C(Nc1cnn(Cc2ccccc2)c1)c1cc2nc(-c3ccco3)cc(C(F)(F)F)n2n1 | -13.4% |
| COc1ccc(S(=O)(=O)Nc2cccc3c2O[C@H](CN(C)CC2CCCCC2)[C@H](C)CN([C@H](C)CO)C3=O)cc1 | -8.94% |
| Cc1cc(NC(=O)COC(=O)C2CCN(S(=O)(=O)c3c(Cl)cccc3Cl)CC2)no1 | 26.2% |
| N#Cc1ccc(-c2nnnn2-c2ccc3c(c2)OCO3)cc1 | 6.82% |
| COc1ccccc1N(CC(=O)Nc1ccc2c(c1)OCCO2)S(C)(=O)=O | 5.49% |
| COC(=O)c1ccccc1NC(=O)c1ccccc1OC | -9.52% |
| Cc1noc(C)c1S(=O)(=O)N1CCC(C(=O)N2CCN(c3ccccc3Cl)CC2)CC1 | 7.83% |
| C[C@@H]1CCCCO[C@H](CN(C)CC2CCCCC2)[C@@H](C)CN([C@H](C)CO)C(=O)c2cc(NC(=O)CCCN(C)C)ccc2O1 | 2.27% |
| C[C@@H]1CN([C@@H](C)CO)C(=O)c2cc(C3=CCCCC3)cnc2O[C@@H]1CN(C)C(=O)C1CCOCC1 | 16.4% |

From PubChem BioAssay AID624405 (Broad Institute, 2012)
